Assay [1] in a line: Her2 expression decrease, cell viability multiplex – SKBR3 breast tumor cells, AlphaScreen, ATP viability, primary screen (AID 461;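 active means Her2 level under about 52% in both replicate screens, with viability over 70% of control, limit read from the data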;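 on Her2 level: lower value means less Her2 protein in the cells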;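 on viability: percent of carrier control wells set as 100% viability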). To be noted: SKBR3 Her2 protein level, 18-24 h, measured here: SKBR3 viability, ATP luminescence, at 10 µM. For orientation: In Alpha technology, singlet oxygen from a donor bead excites a nearby acceptor bead.
Assay [2] addresses Receptor tyrosine-protein kinase erbB-2 (Homo sapiens) (UniProt P04626). Described as above. Conditions: 18-24 h, at 10 µM, stronger effect = lower value.
Assay [3] can be described thus: reduced viability of SK-BR-3 breast cancer cells – cell-based, 24 h, human, pilot screen (AID 572;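 active means viability at or below 10% of carrier control in both of two separate runs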;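 further: compound exposure lasted between 18 and 24 h rather than exactly 24 h; 100% = carrier-treated control wells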). To be noted: SK-BR-3 viability, CellTiter-Glo luminescence, at 10 µM, stronger effect = lower value. (In ATP-based viability assays light output follows the ATP content of the culture.)
Assay [4] is described as follows: HUVEC growth inhibition – cell-based, human, primary screen (AID 575;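 active means viability at or below 30% in both replicate assays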;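 further: 100% = median of untreated cell wells with 0.1% DMSO on each plate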). Conditions: HUVEC proliferation, CellTiter-Glo luminescence, 72 h; at 10 µM; stronger effect = lower value.
Assay [5] in a line: H69AR cell proliferation blockers – human, duplicate replicates, primary screen (AID 580;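 active means viability at or under a set limit in both replicates, limit being median viability minus 3 SD, cut at about 48% in these data, passing the limit was not always enough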;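 further: 100% = mean luminescence of untreated wells and 0% = no signal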). To be noted: H69AR lung tumor cells viability, ATP luminescence, 72 h; at 10 µM; stronger effect = lower value.
The nature of assay [6]: MRP1 drug-resistance reversers in H69AR cells – cell-based, doxorubicin co-treatment, pilot screen (AID 601;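 active means viability loss from added drug above about 55%, and viability with drug at most 40%, in both replicates, limit read from the data, passing the limit was not always enough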). Conditions: CellTiter-Glo, 72 h, at 10 µM; for differential viability (reversal): stronger effect = higher value.
The nature of assay [7]: yeast transport mutant growth inhibition pilot in 384-well plates, post-Golgi transport modulator project (AID 636; in the data active means inhibition above about 31%). Conditions: absorbance 615 nm, about 18 h, stronger effect = higher value.
Assay [8] can be described thus: growth suppression of yeast trafficking mutant, preliminary HTS, modulators of trafficking downstream of Golgi apparatus project, 1536-format plate, OD 615 nm (AID 637; in the data active means inhibition above about 30%). Conditions: yeast transport mutant growth, absorbance 615 nm, 18 h; stronger effect = higher value.
Assay [9] can be described thus: S. cerevisiae growth inhibition in permissive medium (OD615), pilot counter-assay for S. cerevisiae lifespan shortening project, permissive growth control (AID 705;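 active means growth inhibition above 25% in both replicates, a cutoff set 3 SD above the mean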). Conditions: OD615, 24 h, at 10 µM, stronger effect = higher value.
Assay [10] in a line: S. cerevisiae growth inhibition in restrictive medium, OD615, pilot screen, restrictive growth control, yeast lifespan reduction project (AID 706;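 active means growth inhibition above a set limit, 3 SD over mean compound inhibition, in both replicates, cut at about 43% in these data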;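 further: modified DeaD lifespan yeast strain shifted to restrictive glucose medium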). To be noted: OD615, 48 h, at 10 µM, stronger effect = higher value.
The nature of assay [11]: doxorubicin toxicity protection in MRP-1 cells – H69AR cells, CellTiter-Glo, duplicate, MRP-1 activator project, pilot screen (AID 807).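 Further: compound pretreatment 18-22 h then 72 h combined with doxorubicin; 0% = doxorubicin alone and 100% = vehicle without doxorubicin.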 Conditions: H69AR viability with doxorubicin, CellTiter-Glo luminescence; at 10 µM; stronger effect = higher value.
The nature of assay [12]: viability of HCT116 without oncogenic beta-catenin – human colon tumor cells, pilot screen (AID 823;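 active means cell viability at or below a set limit in both duplicate runs, the limit being the all-compound median minus 4 SD, cut at about 23% in these data, passing the limit was not always enough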;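 further: 0% = wells killed by 20 µM Hyamine and 100% = untreated DMSO cell wells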). Conditions: HCT116 beta-catenin knockout viability, CellTiter-Glo, 60 h; at 10 µM; stronger effect = lower value.
The nature of assay [13]: RAM pathway blockade in budding yeast – dse1pr::URA3 reporter, 5-FOA selection, pilot screen (AID 869;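 active means inhibition over a set limit, the all-compound mean plus 3 SD, in both replicate runs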;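 further: 0% = DMSO wells with no growth and 100% = 10 µM 1-NA-PP1 with full growth; RAM network block rescues cells from 5-FOA so hits raise OD615 growth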). Conditions: S. cerevisiae dse1pr::URA3 5-FOA growth, OD615, 2 d; at 10 µM; stronger effect = higher value; strain carries analog-sensitive mutant Cbk1 kinase.
Assay [14] can be described thus: RAM signaling pathway blockade in yeast – S. cerevisiae, Pdr1DBD-CYC8 efflux-inhibited sensitized strain, primary screen (AID 1298;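 active means RAM network inhibition above 8.4% in each of two replicates, 3 SD over the compound average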;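 further: 0% = DMSO untreated cells without growth and 100% = 10 µM 1-NA-PP1 full growth; higher means more yeast growth rescued from 5-FOA killing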). To be noted: S. cerevisiae cbk1-as DSE1-URA3 strain, 5-FOA growth OD615, 2 d; at 50 µM; stronger effect = higher value.
The nature of assay [15]: viability of PTEN-null HCT116 cells – cell-based, HCT116 clonal line, CellTiter-Glo, pilot screen (AID 824;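 active means viability at or below 27.92% in each of two runs, the all-compound median minus 4 SD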;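 further: 0% = 20 µM Hyamine control and 100% = vehicle cell control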). To be noted: HCT116 PTEN-deleted viability, 60 h, at 10 µM, stronger effect = lower value.
The mark [16] stands for this setting: H69AR cells + 2 uM doxorubicin, measured here: viability with 2 uM doxorubicin, stronger effect = lower value.
The mark [17] stands for this setting: H69AR cells, compound alone cytotoxicity.

This is an account of results in PubChem BioAssay.

Inconclusive results are not listed. The source made the active and inactive calls.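 How the source made its calls, unless noted: active means viability increase at or above a cutoff of the median across tested compounds plus 3 SD (cut at about 8.5% in these data, passing the limit was not always enough); inconclusive means some gains above the cutoff, reason not given; inactive means the rest.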

Receptor tyrosine-protein kinase erbB-2 (Homo sapiens), sequence (P04626 whole entry, looked up): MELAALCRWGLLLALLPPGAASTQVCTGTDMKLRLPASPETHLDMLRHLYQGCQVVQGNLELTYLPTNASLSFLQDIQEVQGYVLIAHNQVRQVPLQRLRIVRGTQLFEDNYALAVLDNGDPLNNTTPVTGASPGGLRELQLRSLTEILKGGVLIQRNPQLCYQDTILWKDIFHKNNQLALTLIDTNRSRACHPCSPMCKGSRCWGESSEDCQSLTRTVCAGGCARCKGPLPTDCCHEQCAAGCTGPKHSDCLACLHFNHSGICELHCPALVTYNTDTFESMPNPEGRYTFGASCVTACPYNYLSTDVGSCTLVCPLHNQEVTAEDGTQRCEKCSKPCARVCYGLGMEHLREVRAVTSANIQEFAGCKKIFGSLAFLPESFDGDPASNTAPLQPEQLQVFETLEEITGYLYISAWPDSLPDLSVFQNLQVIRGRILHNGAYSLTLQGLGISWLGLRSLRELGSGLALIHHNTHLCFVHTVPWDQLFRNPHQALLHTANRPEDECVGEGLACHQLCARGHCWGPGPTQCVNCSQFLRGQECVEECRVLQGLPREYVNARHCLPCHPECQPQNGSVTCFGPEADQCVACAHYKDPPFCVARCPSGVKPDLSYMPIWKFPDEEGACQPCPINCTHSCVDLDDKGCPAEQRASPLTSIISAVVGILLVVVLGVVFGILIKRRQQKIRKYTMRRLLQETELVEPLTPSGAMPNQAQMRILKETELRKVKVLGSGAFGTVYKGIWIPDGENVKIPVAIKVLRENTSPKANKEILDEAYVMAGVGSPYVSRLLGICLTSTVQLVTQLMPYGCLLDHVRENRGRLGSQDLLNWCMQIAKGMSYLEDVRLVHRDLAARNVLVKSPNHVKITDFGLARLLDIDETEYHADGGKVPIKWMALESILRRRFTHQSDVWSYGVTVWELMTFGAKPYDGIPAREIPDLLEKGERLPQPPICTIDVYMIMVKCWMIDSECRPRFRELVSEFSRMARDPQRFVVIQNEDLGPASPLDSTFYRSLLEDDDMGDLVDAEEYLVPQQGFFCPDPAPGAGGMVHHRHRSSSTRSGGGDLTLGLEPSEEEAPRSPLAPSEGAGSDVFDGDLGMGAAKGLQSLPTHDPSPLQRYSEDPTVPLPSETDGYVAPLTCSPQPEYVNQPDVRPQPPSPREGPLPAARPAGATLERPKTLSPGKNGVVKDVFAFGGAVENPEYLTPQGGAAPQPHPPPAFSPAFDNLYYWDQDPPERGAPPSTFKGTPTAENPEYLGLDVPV

In general, viability refers to a read-out of living cells in per cent, often relative to untreated cells. As a reminder, the inhibition is the drop in the measured response relative to a control, in per cent. Turning to `Cc1ccc(Cn2c(CN3CCOCC3)nc3c2c(=O)n(C)c(=O)n3C)cc1`, the viability in [1] was 80.5%; in assay [3], 80.5% (inactive); in assay [4], 90.5% (inactive); in [5] it was 102% (inactive); in assay [6] (setting [16]), 99.6%; in assay [6] (setting [17]), 102%. Further, in assay [12], the viability was 92.4% (inactive). In addition, in [2], the Her2 level is 89.5% (inactive). Besides, the differential viability (reversal) in assay [6] (H69AR cells + 2 uM doxorubicin) is 2.54% (inactive). In addition, the inhibition is -5.14% (inactive) in [7], 0% (inactive) in assay [8] and 2.71% (inactive) in assay [13]. The growth inhibition in [9] is -18% (inactive); in assay [10] it was -8.04% (inactive). Moreover, the viability increase in assay [11] is -4.67% (inactive). In addition, the RAM network inhibition in [14] is 2.86% (inactive).
With `CCC(C)(NC(=O)CNC(C)=O)C(=O)NC1CCCCC1` (stereo unspecified), the viability in assay [1] is 130%; in [3], 130% (inactive); in assay [4], 105% (inactive); in assay [5], 94% (inactive); in assay [6] (setting [16]), 97.1%; in assay [6] (setting [17]), 94%. Besides, in [15], the viability was 97.7% (inactive). For the same compound, in [2], the Her2 level was 108% (inactive). The differential viability (reversal) in assay [6] (H69AR cells + 2 uM doxorubicin) is -3.05% (inactive). The figures for the inhibition in [7], in assay [8] and in [13] were -5.48% (inactive), -9.52% (inactive) and 2.88% (inactive), respectively. Moreover, the growth inhibition in [9] is -15.5% (inactive); in assay [10], -3.8% (inactive). Also, the viability increase in assay [11] is -1.92% (inactive). In addition, the RAM network inhibition in assay [14] was -0.83% (inactive).
In the case of `Cc1ccc(SCC(=O)NCCN2C(=O)CSC2=O)c(C)c1`, the viability was 99.5% in assay [1]; 99.5% (inactive) in assay [3]; 92.3% (inactive) in assay [4]; 87.7% (inactive) in [5]; 89.5% in assay [6] (setting [16]); 87.7% in [6] (setting [17]). Moreover, the viability in assay [12] is 111% (inactive). Also, the Her2 level in [2] is 110% (inactive). In [6] (H69AR cells + 2 uM doxorubicin), the differential viability (reversal) was -1.79% (inactive). In addition, the results for the inhibition in [7], in [8] and in [13] were 0.52% (inactive), -0.83% (inactive) and 1.09% (inactive), respectively. For the same compound, the figures for the growth inhibition in assay [9] and in [10] were -14.8% (inactive) and -3.53% (inactive), respectively. Further, the viability increase in assay [11] is -0.38% (inactive). The RAM network inhibition in [14] was 3.32% (inactive).
Consider `O=C(CCNS(=O)(=O)c1cccc2nsnc12)Nc1ccc2c(c1)OCCO2`, for which the viability was 90.5% in assay [1]; 90.5% (inactive) in assay [3]; 88.7% (inactive) in assay [4]; 101% (inactive) in assay [5]; 88.5% in [6] (setting [16]); 101% in assay [6] (setting [17]). Also, the viability in assay [15] is 98.9% (inactive). Also, the Her2 level in assay [2] was 96% (inactive). Besides, the differential viability (reversal) in assay [6] (H69AR cells + 2 uM doxorubicin) was 12.9% (inactive). Also, the inhibition in assay [7] was -7.95% (inactive); in assay [8], -1.11% (inactive); in [13], 2.37% (inactive). The growth inhibition is -7.75% (inactive) in assay [9] and -0.065% (inactive) in assay [10]. In addition, the viability increase in [11] was -3.8% (inactive). Further, the RAM network inhibition in assay [14] was 4.76% (inactive).
Take `CCOC(=O)c1cc2c(=O)n3ccccc3nc2n(CC(C)C)c1=NC(=O)c1ccco1`: the viability is 84.5% in assay [1]; 84.5% (inactive) in [3]; 70.4% (inactive) in assay [4]; 7.19% (active) in assay [5]; 2.75% in [6] (setting [16]); 7.19% in assay [6] (setting [17]). Besides, in assay [15], the viability was 37.7% (inactive). In assay [2], the Her2 level is 83% (inactive). Further, the differential viability (reversal) in assay [6] (H69AR cells + 2 uM doxorubicin) was 4.44% (inactive). The inhibition in assay [7] was -2.47% (inactive); in assay [8], -3.33% (inactive); in assay [13] it was 0.955% (inactive). Besides, the growth inhibition is 1.45% (inactive) in [9] and 4.24% (inactive) in assay [10]. For the same compound, the viability increase in [11] was -7.74% (inactive). Also, in assay [14], the RAM network inhibition is 5.64% (inactive).
In the case of `CN1C(=O)C(O)(CC(=O)c2ccc(F)cc2)c2cc(Br)ccc21` (stereo unspecified), the viability in assay [1] was 85.5%; in assay [3], 85.5% (inactive); in assay [4], 76.8% (inactive); in assay [5] it was 20.1% (active); in [6] (setting [16]), 50.9%; in [6] (setting [17]), 20.1%. Further, the viability in assay [15] was 15.8% (active). Besides, the Her2 level in assay [2] is 86.5% (inactive). Moreover, the differential viability (reversal) in assay [6] (H69AR cells + 2 uM doxorubicin) is -30.8% (inactive). In addition, the inhibition in assay [7] was -5.2% (inactive); in assay [8] it was 2% (inactive); in assay [13], 1.45% (inactive). For the same compound, the growth inhibition in assay [9] is -8.62% (inactive); in assay [10], -8.46% (inactive). In addition, the viability increase in [11] was -6.12% (inactive). Further, the RAM network inhibition in assay [14] was -0.67% (inactive).
